# Rev-erbA mod: modulators of Rev-erb alpha DNA binding, primary screen, biochemical, FITC-DNA, fluorescence polarization, uHTS. Nuclear receptor subfamily 1 group D member 1 (Homo sapiens), P20393. Rev-erbα–FITC-DNA binding, 90 min. activity, % at 10 µM. 370,000 compounds, 0.79% hits. AID 1259318, 2017;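 active = activity above about 14%, limit read from the data; passing the limit was not always enough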;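 note: 0% = DMSO wells with 35 nM protein and 100% = DMSO wells with 750 nM protein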
# ssDAF-12 act: S. stercoralis DAF-12 nuclear receptor activators, primary screen, cell-based, luminescence, HEK293, GRIP1 co-expression, lit1-tk-luc; activation, % at 6.8 µM; HEK293 ssDAF-12/GRIP1 lit1-tk-luc reporter; % of 3 µM dafachronic acid response; 370,000 compounds, 1% hits;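 active = activation above the mean over all tested compounds plus 3 SD, cut at about 0.9% in these data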;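 note: 0% = DMSO-only wells and 100% = 3 µM delta7-dafachronic acid wells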
# DAX1 inh-1: DAX1 (NR0B1) inhibitors on StAR promoter, primary screen, cell-based, luminescence, SF-1 (NR5A1), full-length DAX-1. HEK293T StAR-luciferase reporter, SF-1/DAX-1 repression relief. inhibition, % at 6.8 µM. 370,000 compounds, 1.1% hits. AID 652010, 2013;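 active = inhibition above the mean over all tested compounds plus 3 SD, cut at about 3.6% in these data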;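 note: 0% = DAX-1 cells with DMSO and 100% = cells lacking DAX-1 with DMSO; higher inhibition means more luminescence from relief of DAX-1 repression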
# DAX1 inh-2: DAX1 (NR0B1) inhibitors, primary screen, cell-based, HEK293, Gal4-DAX1, luciferase luminescence | HEK293 Gal4-DAX1 luciferase reporter | inhibition, % at 6.75 µM | 340,000 compounds, 0.99% hits | AID 504766, 2011;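 active = inhibition above the mean over all tested compounds plus 3 SD, cut at about 4.2% in these data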;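 note: 0% = DAX1-transfected cells with DMSO and 100% = empty-vector control cells with DMSO; inhibition shows as a rise in luminescence from relieved DAX1 repression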
# Target sequence (P51843 207-470 limits assumed): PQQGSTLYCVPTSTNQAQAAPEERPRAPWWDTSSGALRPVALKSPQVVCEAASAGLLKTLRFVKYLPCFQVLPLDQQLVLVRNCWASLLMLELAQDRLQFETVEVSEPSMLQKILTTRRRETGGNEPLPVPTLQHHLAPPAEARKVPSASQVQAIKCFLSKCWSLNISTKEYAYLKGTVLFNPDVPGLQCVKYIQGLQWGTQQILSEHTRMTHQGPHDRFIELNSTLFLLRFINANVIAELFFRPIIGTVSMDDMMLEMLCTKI
# hgDAF12 agonist: H. glycines DAF-12 receptor agonists, primary screen, cell-based, luminescence, HEK293, GAL4 fusion, UAS-luciferase; 370,000 compounds, 1.8% hits; activation, % at 6.8 µM; HEK293 GAL4-hgDAF12 UAS-luciferase reporter, agonist luminescence; normalized to butyrate control;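 active = activation above a cutoff set at the mean of all screened compounds plus 3 SD, cut at about 10% in these data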;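 note: 0% = DMSO wells and 100% = sodium butyrate wells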
# hcDAF12 agonist: H. contortus DAF-12 nuclear receptor activators, primary screen, cell-based, luminescence, HEK293, lit1-tk-luc reporter. HEK293 hcDAF-12 lit1-tk-luc reporter; 0% DMSO, 100% Δ7-dafachronic acid. activation, % at 6.8 µM. 370,000 compounds, 1.4% hits. AID 652067, 2013;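 active = activation above the mean of all tested compounds plus 3 SD, cut at about 5.5% in these data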;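 note: 100% = response to 3 µM Δ7-dafachronic acid high control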
# LXRb hcDAF ctr: LXR agonists, Gal4 luciferase reporter, confirmation, counter-screen for hcDAF-12 agonist project, cell-based, luminescence, HEK293, H. contortus campaign. shares compounds with hcDAF12 agonist. HEK293 Gal4-LXR tk-luc reporter, 24 h; normalized: DMSO 0%, positive control 100%. activation, % at 6.8 µM. 3,400 tested, under 10 active. AID 743027, 2013;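 active = mean percent activation of the reporter above a cutoff set as the average over tested compounds plus their standard deviation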
# hcDAF12 ag: H. contortus DAF-12 receptor agonists, confirmation, cell-based, luminescence, HEK293, lit1-tk-luc, triplicate | shares compounds with hcDAF12 agonist | HEK293 hcDAF-12 lit1-tk-luc reporter; % of Δ7-dafachronic acid response | activation, % at 6.8 µM | 3,400 compounds, 61% hits;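 active = mean activation across triplicate tests above the threshold derived from the earlier primary screen, cut at about 5.5% in these data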;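 note: 0% = DMSO only wells and 100% = 3 µM Δ7-dafachronic acid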
# hgDAF12 conf: H. glycines DAF-12 receptor agonists, confirmation, cell-based, luminescence, HEK293, GAL4-LBD fusion; shares compounds with hgDAF12 agonist; HEK293 GAL4-hgDAF12 luciferase reporter, agonist mode; percent of butyrate response; activation, % at 6.8 µM; 3,300 compounds, 80% hits; AID 743050, 2013;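 active = mean activation over triplicate wells above the hit cutoff derived from the earlier primary screen, cut at about 11% in these data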;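 note: 0% = DMSO low control and 100% = 2 mM sodium butyrate high control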
# LXRb DAF12 ctr: LXR agonists, Gal4 luciferase reporter, confirmation, counter-screen for hgDAF-12 agonist project, cell-based, luminescence, HEK293, H. glycines campaign | shares compounds with hgDAF12 agonist | 24 h | activation, % at 6.8 µM | 3,300 tested, under 10 active;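 active = mean activation of the triplicate above a set limit carried over from the primary screen, none filed active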
# Numbers without * were called inactive; / = no result shown. This is a sample that favours compounds with a hit; in the whole collection about 4.8% have one here.
SMILES,Rev-erbA mod,ssDAF-12 act,DAX1 inh-1,DAX1 inh-2,hgDAF12 agonist,hcDAF12 agonist,LXRb hcDAF ctr,hcDAF12 ag,hgDAF12 conf,LXRb DAF12 ctr
C[C@@H]1CN(c2ccc(N3CCNC[C@@H]3C)cc2C#N)CCN1Cc1ccccc1,-1,-2,0,/,2,0,/,/,/,/
O=C(CN1C(=O)CCC1=O)Nc1nc(-c2nc3ccccc3s2)cs1,-2,1.2*,4.5*,1,16*,7.6*,1,4,12*,0
c1ccc([C@H]2CN3C(=N2)Sc2ccccc23)cc1,0,2.5*,4,2,16*,13*,1,15*,24*,1
CN1C(=O)c2cccc3c(Cl)ccc(c23)C1=O,5,-1,0,0,-2,-1,/,/,/,/
COc1cc(-c2nc3ccccc3s2)ccc1O,-8,0,2,3,14*,8.6*,1,7.3*,14*,1
Cc1cc(C)nc(Nc2nc3ccccc3s2)n1,2,0,4.5*,1,17*,14*,2,15*,19*,1
O=C1N2Cc3ccccc3C2CS(=O)(=O)N1Cc1ccccc1 (stereo not given),8,0,0,/,1,-1,/,/,/,/
CCOC(=O)c1c(C)nc2c3ccccc3ccn12,0,2.7*,3.7*,2,19*,9.7*,1,12*,17*,1
COc1cc2ccccc2cc1C(=O)Nc1ccccc1Cl,-4,2.2*,3,4.8*,16*,12*,1,15*,20*,1
Cc1ccc2oc3c(SCc4nc5ccccc5[nH]4)nc(C)nc3c2c1,-4,-1,0,0,1,0,/,/,/,/
Cn1c(Sc2nc3ccccc3n2C)nc2ccccc21,-4,-1,-1,-2,-1,2,/,/,/,/
COc1ccc2c3c([nH]c2c1)[C@]1(CCNC=O)Nc2ccccc2C1=NCC3,-7,0,/,/,2,5,/,/,/,/
Cc1ccc(-c2nc3ccccc3[nH]2)s1,-1,1.9*,3.8*,1,20*,7.9*,2,8.2*,19*,1
C[C@@H]1CCN(C2CC2)S(=O)(=O)c2c(cccc2N2CC[C@H](O)C2)O1,-3,-1,0,/,0,1,/,/,/,/
Cc1ccc(S(=O)(=O)Nc2ccc(-c3cn4ccc(C)cc4n3)cc2)cc1,-2,-2,0,0,4,-1,/,/,/,/
Cc1ccc(C)c(NC(=S)c2ccc3ccccc3n2)c1,4,2.0*,2,2,17*,22*,1,15*,17*,1
COc1ccc2nc(NC(=O)c3ccccc3F)sc2c1,13,0,3,2,16*,6.9*,2,6.2*,21*,1
O=C(O)C(=O)/C(=C\c1ccccc1)c1ccc2ccccc2n1,22,3.3*,4.5*,3,17*,19*,1,16*,22*,1
O=C(NNC(=O)c1cc2ccccc2cc1O)Nc1ccc(Br)cc1,-5,-1,1,1,1,2,/,/,/,/
O=C(CCc1nnc(CCc2c[nH]c3ccccc23)o1)NC1CCC1,-1,1.1*,2,3,16*,7.6*,0,6.2*,12*,0
Cc1c(NC(=O)C2CCCN(S(=O)(=O)c3cccc4ccccc34)C2)c(=O)n(-c2ccccc2)n1C (stereo not given),0,-1,-1,/,-1,-4,/,/,/,/
O=C(/C=C/c1ccco1)NC(=S)Nc1cc(-c2nc3ccccc3s2)ccc1Cl,-1,2.8*,3,2,15*,12*,0,5,6,0
COc1cccc(NC(=O)NC2CCCCN(Cc3ccccc3C)C2=O)c1 (stereo not given),5,-2,-3,/,-2,-4,/,/,/,/
COc1cccc(NC(=O)c2ccc3c(c2)OCCO3)c1,0,1,2,-3,14*,11*,1,6.9*,16*,1
Cc1ccc(CNc2nc3ccccc3n2C)cc1,2,3.6*,3,3,21*,16*,2,16*,20*,1
SMILES,Rev-erbA mod,ssDAF-12 act,DAX1 inh-1,DAX1 inh-2,hgDAF12 agonist,hcDAF12 agonist,LXRb hcDAF ctr,hcDAF12 ag,hgDAF12 conf,LXRb DAF12 ctr
Cn1c2nc3ccccc3c-2nc2ccccc21,-12,0,2,2,16*,8.3*,0,6.7*,15*,0
Cn1nnnc1SCC1=C(C(=O)O)N2C(=O)[C@H](NC(=O)C(OC=O)c3ccccc3)C2SC1 (stereo not given in full),-7,/,/,/,/,/,/,/,/,/
Fc1ccccc1OCCSc1nnnn1-c1ccccc1,5,0,3,3,13*,8.1*,1,7.7*,18*,1
CCn1c(SCC(=O)NN=Cc2c[nH]c3ccccc23)nc2ccccc21,0,-1,-4,/,1,0,/,/,/,/
CCOC(=O)CCc1c(C)nc(SCC(=O)O)c(C#N)c1C,-7,-1,-1,0,-1,-1,/,/,/,/
CCCN1C2CCCC1CC(NC(=O)c1ccccc1OC)C2 (stereo not given),1,-1,1,-1,2,-2,/,/,/,/
Clc1ccc(/C=N/Nc2ncnc3ccccc23)cc1Cl,-2,1.1*,3,12*,16*,10*,1,7.0*,20*,1

# High-throughput results (PubChem)
